Laboratory results: ChEMBL document CHEMBL1961873, “Compounds: GSK PKIS; Assays: Nanosyn kinase panel” (2012)

Assays:
[1] = target: Dual specificity protein kinase CLK3 (Homo sapiens) (UniProt P49761); details: at 1 µM;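 further: each value is the mean inhibition of CLK3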
[2] = target: Dual specificity tyrosine-phosphorylation-regulated kinase 1A (Homo sapiens) (UniProt Q13627); details: at 0.1 µM
[3] = target: Dual specificity tyrosine-phosphorylation-regulated kinase 1A (Homo sapiens) (UniProt Q13627); details: at 1 µM
[4] = target: Dual specificity tyrosine-phosphorylation-regulated kinase 1B (Homo sapiens) (UniProt Q9Y463); details: at 0.1 µM
Sequence of Dual specificity tyrosine-phosphorylation-regulated kinase 1B (Homo sapiens) (Q9Y463 whole entry, looked up): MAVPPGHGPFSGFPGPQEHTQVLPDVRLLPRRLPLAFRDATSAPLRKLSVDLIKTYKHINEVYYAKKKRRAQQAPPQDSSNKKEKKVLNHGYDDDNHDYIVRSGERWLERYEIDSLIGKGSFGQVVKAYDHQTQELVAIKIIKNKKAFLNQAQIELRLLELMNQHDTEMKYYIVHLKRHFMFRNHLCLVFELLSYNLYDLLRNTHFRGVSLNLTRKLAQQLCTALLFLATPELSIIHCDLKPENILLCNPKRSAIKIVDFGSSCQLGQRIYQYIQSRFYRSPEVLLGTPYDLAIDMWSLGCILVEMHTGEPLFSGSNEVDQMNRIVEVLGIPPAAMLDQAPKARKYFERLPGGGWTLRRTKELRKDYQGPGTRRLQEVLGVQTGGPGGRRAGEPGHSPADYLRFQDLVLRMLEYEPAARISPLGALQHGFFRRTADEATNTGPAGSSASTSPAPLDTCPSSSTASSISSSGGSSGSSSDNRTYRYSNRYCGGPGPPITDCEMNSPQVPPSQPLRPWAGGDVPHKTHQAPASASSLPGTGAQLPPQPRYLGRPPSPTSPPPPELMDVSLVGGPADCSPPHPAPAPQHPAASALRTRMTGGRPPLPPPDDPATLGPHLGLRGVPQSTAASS

[5] = target: Dual specificity tyrosine-phosphorylation-regulated kinase 1B (Homo sapiens) (UniProt Q9Y463); details: at 1 µM
[6] = target: T1, Dual specificity tyrosine-phosphorylation-regulated kinase 2 (Homo sapiens) (UniProt Q92630); details: at 0.1 µM
T1 sequence (whole entry): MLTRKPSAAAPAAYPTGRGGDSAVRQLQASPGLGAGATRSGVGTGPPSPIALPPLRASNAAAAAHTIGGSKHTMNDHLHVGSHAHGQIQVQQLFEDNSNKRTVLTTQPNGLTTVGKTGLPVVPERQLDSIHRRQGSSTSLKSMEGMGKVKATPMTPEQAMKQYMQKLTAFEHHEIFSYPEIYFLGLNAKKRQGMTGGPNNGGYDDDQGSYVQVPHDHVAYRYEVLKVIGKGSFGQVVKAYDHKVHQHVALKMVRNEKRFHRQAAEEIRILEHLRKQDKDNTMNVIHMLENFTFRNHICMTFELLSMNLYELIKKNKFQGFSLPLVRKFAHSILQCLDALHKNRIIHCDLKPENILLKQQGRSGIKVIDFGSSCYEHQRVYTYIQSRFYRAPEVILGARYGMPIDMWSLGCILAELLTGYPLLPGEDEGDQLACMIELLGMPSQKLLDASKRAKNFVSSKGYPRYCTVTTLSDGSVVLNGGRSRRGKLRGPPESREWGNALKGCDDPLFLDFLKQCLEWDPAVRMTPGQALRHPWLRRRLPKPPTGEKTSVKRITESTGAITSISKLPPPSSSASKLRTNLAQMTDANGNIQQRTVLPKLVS

[7] = target: T1, Dual specificity tyrosine-phosphorylation-regulated kinase 2 (Homo sapiens); details: at 1 µM
[8] = target: Glycogen synthase kinase-3 alpha (Homo sapiens) (UniProt P49840); details: at 0.1 µM
Sequence of Glycogen synthase kinase-3 alpha (Homo sapiens) (P49840 2-483 limits assumed): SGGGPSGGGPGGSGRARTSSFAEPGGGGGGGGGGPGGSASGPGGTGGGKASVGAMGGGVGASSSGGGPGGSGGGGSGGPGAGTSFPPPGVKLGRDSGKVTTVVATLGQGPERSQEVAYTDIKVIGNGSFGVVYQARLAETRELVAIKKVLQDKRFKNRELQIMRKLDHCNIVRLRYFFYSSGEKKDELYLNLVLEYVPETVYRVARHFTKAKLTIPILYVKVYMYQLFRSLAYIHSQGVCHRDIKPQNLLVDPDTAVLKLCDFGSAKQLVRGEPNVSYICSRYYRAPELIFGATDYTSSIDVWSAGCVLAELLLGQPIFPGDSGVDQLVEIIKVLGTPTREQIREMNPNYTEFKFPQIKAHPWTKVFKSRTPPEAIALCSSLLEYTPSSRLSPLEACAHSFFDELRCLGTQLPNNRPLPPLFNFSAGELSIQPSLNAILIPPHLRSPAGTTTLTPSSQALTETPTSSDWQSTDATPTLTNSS

[9] = target: Glycogen synthase kinase-3 alpha (Homo sapiens) (UniProt P49840); details: at 1 µM
[10] = target: Glycogen synthase kinase-3 beta (Homo sapiens) (UniProt P49841); details: at 0.1 µM
Sequence of Glycogen synthase kinase-3 beta (Homo sapiens) (P49841 whole entry, looked up): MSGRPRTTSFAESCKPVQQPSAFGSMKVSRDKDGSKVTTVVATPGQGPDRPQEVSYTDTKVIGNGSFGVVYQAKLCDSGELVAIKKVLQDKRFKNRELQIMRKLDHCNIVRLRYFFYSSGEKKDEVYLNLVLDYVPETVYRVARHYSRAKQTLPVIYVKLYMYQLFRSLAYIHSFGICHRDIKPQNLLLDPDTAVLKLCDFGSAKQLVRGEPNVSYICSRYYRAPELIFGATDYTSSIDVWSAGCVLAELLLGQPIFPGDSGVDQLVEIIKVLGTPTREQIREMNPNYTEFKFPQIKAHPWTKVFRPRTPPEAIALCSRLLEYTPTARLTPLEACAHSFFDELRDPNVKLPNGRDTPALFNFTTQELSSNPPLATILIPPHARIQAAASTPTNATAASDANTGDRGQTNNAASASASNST

[11] = target: Glycogen synthase kinase-3 beta (Homo sapiens) (UniProt P49841); details: at 1 µM
[12] = target: Homeodomain-interacting protein kinase 1 (Homo sapiens) (UniProt Q86Z02); details: at 0.1 µM
Sequence of Homeodomain-interacting protein kinase 1 (Homo sapiens) (Q86Z02 whole entry, looked up): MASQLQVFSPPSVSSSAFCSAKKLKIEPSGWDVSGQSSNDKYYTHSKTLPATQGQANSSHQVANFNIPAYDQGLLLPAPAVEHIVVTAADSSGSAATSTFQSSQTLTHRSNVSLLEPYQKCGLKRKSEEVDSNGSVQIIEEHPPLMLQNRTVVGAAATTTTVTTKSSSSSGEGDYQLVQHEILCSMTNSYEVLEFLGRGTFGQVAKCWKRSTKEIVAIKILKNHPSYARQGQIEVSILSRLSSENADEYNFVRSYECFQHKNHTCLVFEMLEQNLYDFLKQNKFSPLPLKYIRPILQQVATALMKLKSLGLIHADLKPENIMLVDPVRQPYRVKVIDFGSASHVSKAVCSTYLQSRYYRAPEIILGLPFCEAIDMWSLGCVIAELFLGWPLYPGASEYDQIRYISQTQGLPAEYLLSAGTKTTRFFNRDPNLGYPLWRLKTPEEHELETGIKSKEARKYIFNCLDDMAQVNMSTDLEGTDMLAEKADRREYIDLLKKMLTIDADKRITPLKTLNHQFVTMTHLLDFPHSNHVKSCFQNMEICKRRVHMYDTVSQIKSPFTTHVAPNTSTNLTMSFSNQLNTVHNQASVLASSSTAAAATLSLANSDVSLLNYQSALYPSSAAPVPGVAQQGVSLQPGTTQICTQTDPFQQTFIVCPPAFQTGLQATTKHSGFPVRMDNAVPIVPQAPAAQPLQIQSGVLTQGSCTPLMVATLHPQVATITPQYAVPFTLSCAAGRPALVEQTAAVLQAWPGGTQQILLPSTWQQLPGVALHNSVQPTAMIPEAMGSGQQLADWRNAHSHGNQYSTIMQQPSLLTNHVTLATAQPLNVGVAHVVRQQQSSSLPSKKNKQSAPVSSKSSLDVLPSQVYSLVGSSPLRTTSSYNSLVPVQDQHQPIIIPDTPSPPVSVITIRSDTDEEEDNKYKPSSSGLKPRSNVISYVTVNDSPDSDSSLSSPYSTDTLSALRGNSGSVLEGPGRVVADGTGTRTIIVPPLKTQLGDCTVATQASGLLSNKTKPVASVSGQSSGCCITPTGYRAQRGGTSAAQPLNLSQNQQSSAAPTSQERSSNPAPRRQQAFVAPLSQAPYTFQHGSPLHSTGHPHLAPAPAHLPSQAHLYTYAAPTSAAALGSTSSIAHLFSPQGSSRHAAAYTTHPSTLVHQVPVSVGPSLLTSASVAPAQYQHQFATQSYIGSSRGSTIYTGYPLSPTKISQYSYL

[13] = target: Homeodomain-interacting protein kinase 1 (Homo sapiens) (UniProt Q86Z02); details: at 1 µM
[14] = target: T2, Homeodomain-interacting protein kinase 4 (Homo sapiens) (UniProt Q8NE63); details: at 0.1 µM
T2 sequence (whole entry): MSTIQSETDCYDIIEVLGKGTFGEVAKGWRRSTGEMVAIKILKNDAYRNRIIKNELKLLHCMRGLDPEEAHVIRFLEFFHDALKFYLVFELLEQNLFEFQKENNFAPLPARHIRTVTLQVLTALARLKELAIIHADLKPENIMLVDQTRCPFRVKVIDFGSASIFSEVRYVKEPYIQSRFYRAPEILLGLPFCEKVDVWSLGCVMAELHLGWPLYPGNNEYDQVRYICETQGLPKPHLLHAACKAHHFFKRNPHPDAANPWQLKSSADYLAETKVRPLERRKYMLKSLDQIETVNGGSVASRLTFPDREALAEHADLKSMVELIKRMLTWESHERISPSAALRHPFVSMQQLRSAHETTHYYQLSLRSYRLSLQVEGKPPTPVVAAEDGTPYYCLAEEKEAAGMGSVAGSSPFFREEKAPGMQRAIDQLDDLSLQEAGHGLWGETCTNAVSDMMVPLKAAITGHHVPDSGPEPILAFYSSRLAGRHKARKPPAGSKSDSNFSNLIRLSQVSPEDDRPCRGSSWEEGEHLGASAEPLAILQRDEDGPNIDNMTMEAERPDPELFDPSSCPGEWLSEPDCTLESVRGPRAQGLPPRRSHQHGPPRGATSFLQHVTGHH

[15] = target: T2, Homeodomain-interacting protein kinase 4 (Homo sapiens); details: at 1 µM
[16] = target: Mitogen-activated protein kinase 9 (Homo sapiens) (UniProt P45984); details: at 0.1 µM
Sequence of Mitogen-activated protein kinase 9 (Homo sapiens) (P45984 whole entry, looked up): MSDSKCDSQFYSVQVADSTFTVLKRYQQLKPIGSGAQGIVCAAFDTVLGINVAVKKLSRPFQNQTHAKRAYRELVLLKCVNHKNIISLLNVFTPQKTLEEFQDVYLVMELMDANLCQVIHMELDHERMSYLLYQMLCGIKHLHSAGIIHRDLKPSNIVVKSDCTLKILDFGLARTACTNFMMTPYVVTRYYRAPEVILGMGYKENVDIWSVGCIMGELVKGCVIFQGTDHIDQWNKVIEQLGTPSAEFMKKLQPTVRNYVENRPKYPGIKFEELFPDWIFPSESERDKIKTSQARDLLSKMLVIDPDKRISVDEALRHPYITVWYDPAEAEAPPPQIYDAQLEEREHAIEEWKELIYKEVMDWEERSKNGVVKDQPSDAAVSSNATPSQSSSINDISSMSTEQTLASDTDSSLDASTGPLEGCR

[17] = target: Mitogen-activated protein kinase 9 (Homo sapiens) (UniProt P45984); details: at 1 µM
[18] = target: Mitogen-activated protein kinase 1 (Homo sapiens) (UniProt P28482); details: at 0.1 µM
Sequence of Mitogen-activated protein kinase 1 (Homo sapiens) (P28482 whole entry): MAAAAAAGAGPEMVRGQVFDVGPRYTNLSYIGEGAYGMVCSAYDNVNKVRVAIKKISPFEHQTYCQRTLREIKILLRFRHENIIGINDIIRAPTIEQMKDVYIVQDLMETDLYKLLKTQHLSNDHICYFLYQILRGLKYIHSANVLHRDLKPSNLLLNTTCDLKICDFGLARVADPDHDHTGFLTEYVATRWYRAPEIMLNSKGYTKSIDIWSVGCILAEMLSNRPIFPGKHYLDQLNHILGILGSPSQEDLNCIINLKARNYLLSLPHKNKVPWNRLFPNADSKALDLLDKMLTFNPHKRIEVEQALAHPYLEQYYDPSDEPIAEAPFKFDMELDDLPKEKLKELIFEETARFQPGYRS

[19] = target: Mitogen-activated protein kinase 1 (Homo sapiens) (UniProt P28482); details: at 1 µM
[20] = target: Mitogen-activated protein kinase 3 (Homo sapiens) (UniProt P27361); details: at 0.1 µM;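 further: each value is a mean inhibition figure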
Sequence of Mitogen-activated protein kinase 3 (Homo sapiens) (P27361 whole entry): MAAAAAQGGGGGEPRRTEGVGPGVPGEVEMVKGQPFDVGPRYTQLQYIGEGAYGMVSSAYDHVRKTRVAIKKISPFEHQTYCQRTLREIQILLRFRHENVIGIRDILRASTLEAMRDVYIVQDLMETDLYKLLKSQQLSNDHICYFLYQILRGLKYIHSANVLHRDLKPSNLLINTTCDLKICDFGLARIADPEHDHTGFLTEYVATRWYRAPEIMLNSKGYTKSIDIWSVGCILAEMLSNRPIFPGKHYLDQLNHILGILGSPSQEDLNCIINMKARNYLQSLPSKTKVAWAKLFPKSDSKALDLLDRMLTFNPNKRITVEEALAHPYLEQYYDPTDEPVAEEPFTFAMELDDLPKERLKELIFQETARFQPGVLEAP

Sequence of Dual specificity protein kinase CLK3 (Homo sapiens) (P49761 whole entry, looked up): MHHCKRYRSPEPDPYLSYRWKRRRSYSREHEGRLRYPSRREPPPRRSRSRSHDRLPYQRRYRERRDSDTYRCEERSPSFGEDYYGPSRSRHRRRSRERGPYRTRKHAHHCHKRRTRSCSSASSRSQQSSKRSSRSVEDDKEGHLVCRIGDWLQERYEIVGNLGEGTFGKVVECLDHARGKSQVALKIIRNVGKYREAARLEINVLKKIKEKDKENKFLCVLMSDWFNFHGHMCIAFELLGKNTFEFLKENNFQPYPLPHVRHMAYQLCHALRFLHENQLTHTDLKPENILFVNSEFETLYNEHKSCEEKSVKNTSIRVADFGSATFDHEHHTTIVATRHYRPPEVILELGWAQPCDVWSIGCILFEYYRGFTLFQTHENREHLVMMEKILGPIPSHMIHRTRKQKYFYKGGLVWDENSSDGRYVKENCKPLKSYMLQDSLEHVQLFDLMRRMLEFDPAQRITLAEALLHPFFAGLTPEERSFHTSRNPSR

| SMILES | inhibition [1] [%] | inhibition [2] [%] | inhibition [3] [%] | inhibition [4] [%] | inhibition [5] [%] | inhibition [6] [%] | inhibition [7] [%] | inhibition [8] [%] | inhibition [9] [%] | inhibition [10] [%] | inhibition [11] [%] | inhibition [12] [%] | inhibition [13] [%] | inhibition [14] [%] | inhibition [15] [%] | inhibition [16] [%] | inhibition [17] [%] | inhibition [18] [%] | inhibition [19] [%] | inhibition [20] [%] |
| --- | --- | --- | --- | --- | --- | --- | --- | --- | --- | --- | --- | --- | --- | --- | --- | --- | --- | --- | --- | --- |
| Fc1cccc(COc2ccc(Nc3ncnc4sc(-c5cccs5)cc34)cc2Cl)c1 | -0.15 | 1.88 | 6.51 | 1.39 | 2.06 | -1.01 | 1.17 | 1.69 | 6.14 | 1.97 | 5.88 | -5.41 | 2.04 | 0.33 | 1.31 | 0.62 | 1.01 | 2.17 | 1.6 | 1.1 |
| COC(=O)Nc1nc2cc(Oc3ccc(NC(=O)Nc4cccc(C(=O)O)c4)cc3)ccc2[nH]1 | 0.74 | -4.02 | -1.76 | -3.44 | -1.48 | 0.41 | -0.17 | -2.54 | 1.82 | -2.48 | 2.13 | -2.08 | 0.32 | 0.29 | 3.06 | -0.11 | -0.13 | 0.56 | 0.1 | 0.92 |
| CCCN1CCC=C(c2ccc(Nc3nc(Nc4ccccc4C(N)=O)c4cc[nH]c4n3)c(C)c2)C1 | 6.97 | 56.2 | 92.3 | 39.5 | 71.1 | 8.53 | 44.2 | 5.89 | 28.1 | 3.05 | 17.1 | 16.3 | 59.6 | 15.1 | 56.5 | 46.5 | 84.9 | 6.87 | 29.5 | 6.39 |
| O=C1NC(=O)C(c2cccc(Cl)c2)=C1Nc1ccc(O)c(Cl)c1 | 5.01 | 2.08 | 17.3 | 1.51 | 8.29 | 1 | 0.69 |  |  |  |  | -2.68 | 1.28 | -1.68 | 0.62 | 3.34 | 1.38 | -0.66 | 1.91 | 2.05 |
| COc1ccc2cc(-c3c(-c4ccncc4)nc(-c4ccc([S+](C)[O-])cc4)n3C)ccc2c1 (stereo not given) | 0.67 | 0.49 | 3.52 | -0.23 | 0.37 | 3.31 | 1.71 | 4.07 | 11.5 | 2.47 | 9.29 | -1.81 | 1.99 | 0.14 | -0.51 | 1.55 | 4.27 | 1.94 | 2.54 | 4.68 |
| COc1ccc(COc2ccc(Cc3cnc(N)nc3N)cc2OC)cc1 | -0.53 | 1.44 | 0.52 | 4 | 2.57 | -0.01 | 0.42 | 1.37 | 0.34 | 0.96 |  | -1.6 | 0.13 | 2.52 | 4.49 | 0.2 | 0.51 | -1.03 | -0.13 | 0.6 |
| CS(=O)(=O)Nc1ccc(N/C=C2\C(=O)Nc3ccccc32)cc1 | 1.06 | 0.92 | 10.4 | 3.56 | 13.9 | -1.66 | -0.97 | 7.94 | 19.6 | 6.71 | 17.2 | -1.53 | 3.36 | 0.6 | 4.82 | 0.25 | 5.63 | -4.34 | -2.51 | -0.36 |
| CC1=C(C(=O)Nc2ccc3[nH]ncc3c2)C(c2ccc(F)cc2)NC(=O)N1 (stereo not given) | 1.47 | 1.78 | 1.58 | -0.22 | 3.29 | 0.94 | 2.08 | -0.66 | -0.33 | -0.1 | 1.6 | -0.95 | -0.69 | -0.2 | -0.66 | 1.75 | 0.78 | 1.62 | 4.83 | 2.23 |
| O=C1NC(=O)C(c2ccccc2Cl)=C1Nc1cccc(O)c1 | 21.8 | 8.06 | 38.5 | 2.78 | 15.2 | 3.09 | 2.96 |  |  |  |  | 1.81 | 7.57 | 0.96 | 3.38 | 2.21 | 2.41 | 2.64 | 2.43 | 2.98 |
| CC1=C(C(=O)Nc2ccc3[nH]ncc3c2)C(c2ccc(Cl)c(Cl)c2)CC(=O)N1 (stereo not given) | 2.49 | -0.12 | 3.73 | 0.77 | 3.21 | 1.35 | 2.88 | 0.15 | 4.5 | -0.24 | 4.85 | 0.46 | -2.51 | 1 | 4.37 | 1.22 | 2.79 | 3.85 | 27.4 | 2.47 |
| CC1=C(C(=O)Nc2ccc3[nH]ncc3c2)C(c2ccc3ccccc3c2)CC(=O)N1 (stereo not given) | 4.72 | 3.4 | 5.32 | 2.6 | 3.67 | 0.96 | 1.61 | 2.64 | 5.8 | 2.72 | 7.81 | 1.49 | 4.61 | 1.02 | 4.03 | 0.73 | 2.65 | 5.52 | 39.5 | 3.92 |
| CCn1c(-c2nonc2N)nc2c(C#CC(C)(C)O)nc(OC[C@@H](N)c3ccccc3)cc21 | 0.8 | -0.38 | 5.33 | 1.06 | 4.19 | -1.52 | -0.54 | 37.4 | 78.5 | 32.1 | 76 | 1.19 | 13.3 | 1.04 | 8.34 | -0.01 | -0.83 | -1.1 | 3.38 | -3.17 |
| COC(=O)Nc1nc2cc(Oc3cccc(NC(=O)Nc4cc(C(F)(F)F)ccc4F)c3)ccc2[nH]1 | 0.16 | -0.01 | 2.54 | -0.21 | 1.68 | -0.32 | -0.02 | 1.75 | 7.54 | 0.73 | 6.36 | -3.75 | -1.32 | -1.03 | 11.4 | 2.79 | 1.58 | -0.65 | 0.3 | -0.17 |
| Nc1ncnc2occ(-c3ccc(NC(=O)Nc4cccc(C(F)(F)F)c4)cc3)c12 |  | 3.42 | 6.79 | -0.28 | 1.94 | 3.2 | 2.85 | 3.15 | 9.54 | 2.89 | 11 | 5.73 | 37.4 | 67.4 | 78.3 | 3.31 | 14.5 | 4.78 | 6.77 | 4.22 |
